# Several values for one entry are separate records, joined by “and”; a condition that tells them apart may be missing. Equal values may be shown once. Records with an inconclusive call do not appear. Where a call stands in place of a potency, no number is given. Activity calls are given as the source filed them. Unless noted, calls follow the shape of the dose curve; as a rule, active = well fitted curve in the direction sought with a large enough effect; inconclusive = small, poorly fitted or top-dose-only effect, or another doubt; inactive = no such curve, though single readings can be large; an effect the other way counts as inactive or inconclusive.
# What was measured:
# [1] = Validation of Assay for Modulators of Lamin A Splicing (AID 1459; active = well fitted curve in the direction sought with a large enough effect in the signal ratio; the % refers to the signal ratio;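 also: cells exposed to compound for two days before reading; ratio rise marks activators and ratio drop marks inhibitors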); details: Lamin A splicing dual RFP/GFP fluorescence reporter; series mostly up to 9.22 µM
# How it was run: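 S3 HeLa cells stably expressing a lamin A-EGFP splicing minigene and DsRed2 were seeded at 600 cells/well in Opti-MEM with 2% FBS, pin-dosed, and incubated 48 hrs at 37 °C, 5% CO2. Laser-scanning cytometry (488 nm) gave GFP/RFP total intensity ratio.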
# [2] = qHTS Assay for Lipid Storage Modulators (AID 1519; calls by dose curve); details: Drosophila S3 cells, BODIPY lipid droplet/cell ratio, laser cytometry, cells loaded with oleic acid; for activity change, negative = inhibition: at 57.5 µM (top of the series)
# How it was run: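 Cells seeded at 5,000 per well were treated with compounds over a concentration series and loaded with oleic acid (400 uM, as added). Lipid droplet fluorescence (488 nm excitation, 500-530 nm channel) was read by laser-scanning cytometry and normalized to 20 uM Triacsin C.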
# [3] = molecular target: DNA repair nuclease/redox regulator APEX1 (Homo sapiens) (UniProt P27695); test: qHTS Validation Assay for Inhibitors of the Human Apurinic/apyrimidinic Endonuclease 1 (APE1) (AID 1705; also: potency is read from the fitted curve at half-maximal effect;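 as to activity change, negative = inhibition: TAMRA fluorescence gain over two minutes as APE1 cuts a quenched THF abasic duplex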); details: purified APE1 endonuclease activity, fluorescence, titration; series mostly up to 57.1 µM
# DNA repair nuclease/redox regulator APEX1 (Homo sapiens), sequence (P27695 whole entry, looked up): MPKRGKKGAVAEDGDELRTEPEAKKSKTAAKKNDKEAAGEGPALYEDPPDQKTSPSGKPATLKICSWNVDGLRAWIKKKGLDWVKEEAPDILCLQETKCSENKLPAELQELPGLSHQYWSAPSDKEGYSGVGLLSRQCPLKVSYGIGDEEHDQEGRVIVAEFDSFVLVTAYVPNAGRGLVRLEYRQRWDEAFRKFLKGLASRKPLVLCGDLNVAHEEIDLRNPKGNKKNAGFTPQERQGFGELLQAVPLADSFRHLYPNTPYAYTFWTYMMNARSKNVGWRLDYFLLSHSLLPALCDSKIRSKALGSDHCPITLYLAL
# How it was run: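 Human APE1 was preincubated with compound for 15 min at room temperature, then 50 nM (final) THF-abasic double-stranded DNA substrate bearing 5'-TAMRA and 3'-BHQ-2 was added. Incision-driven fluorescence rise (ex 525/em 598 nm) was read kinetically.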
# [4] = molecular target: Alpha-galactosidase A (Homo sapiens) (UniProt P06280); test: Counterscreen for Glucocerebrosidase Inhibitors: qHTS Assay for Human alpha-Galactosidase at pH 4.5 (AID 992); details: purified enzyme, fluorogenic substrate; series mostly up to 76.9 µM
# Alpha-galactosidase A (Homo sapiens), sequence (P06280 whole entry, looked up): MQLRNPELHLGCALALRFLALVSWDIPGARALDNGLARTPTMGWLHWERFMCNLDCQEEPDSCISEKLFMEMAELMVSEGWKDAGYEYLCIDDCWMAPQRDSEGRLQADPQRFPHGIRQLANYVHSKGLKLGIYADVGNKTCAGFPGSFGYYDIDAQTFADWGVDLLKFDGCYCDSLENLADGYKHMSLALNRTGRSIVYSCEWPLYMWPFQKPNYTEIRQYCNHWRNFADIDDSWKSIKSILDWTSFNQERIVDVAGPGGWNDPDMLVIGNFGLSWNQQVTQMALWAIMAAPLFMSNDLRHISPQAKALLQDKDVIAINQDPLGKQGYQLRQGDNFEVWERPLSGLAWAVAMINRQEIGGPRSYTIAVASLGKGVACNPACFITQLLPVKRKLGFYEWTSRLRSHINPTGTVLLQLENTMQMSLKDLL
# How it was run: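 Each compound is preincubated briefly with 2 nM enzyme before substrate addition (80 uM); plates then sit 20 min at ambient temperature, are quenched with 1M NaOH/1M glycine, and read fluorometrically.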
# [5] = molecular target: alpha-glucosidase (Oryza sativa, rice) (UniProt Q653V4); test: Counterscreen for Glucocerebrosidase Inhibitors: qHTS Assay for Rice alpha-Glucosidase at pH 5.0 (AID 997); details: rice alpha-glucosidase enzyme activity; series mostly up to 76.9 µM
# How it was run: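 Endpoint fluorogenic assay at pH 5.0: compounds (0.7 nM to 77 uM) titrated against 4 nM rice enzyme and 400 uM 4-MU-alpha-glucoside for 20 min at room temperature; NaOH/glycine stop, read ex 365/em 440 nm, Hill-fitted AC50.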
# [6] = Cell Viability - LYMP2-020 (AID 986); details: series mostly up to 92.2 µM; also: nearly all actives have a fitted effect of over 55% in size
# How it was run: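 Cytotoxicity in qHTS format: luminescent ATP readout from CellTiter-Glo after 24 h compound exposure at 37 C in complete medium. LYMP2-020 lymphoblastoid cells were seeded at 2500/well; concentration-response data fitted to the Hill equation for AC50.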
# [7] = Cell Viability - LYMP2-022 (AID 987); details: LYMP2-022 lymphoblastoid cell viability; series mostly up to 92.2 µM; also: nearly all actives have a fitted effect of over 55% in size
# How it was run: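 Cytotoxicity read as decreased cellular ATP (CellTiter-Glo luminescence, 30 min room temperature) after 24 hours compound exposure of 2500 lymphoblastoid LYMP2-022 cells/well at 37 C. Concentration-response data fitted with standard Hill equation for AC50.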
# [8] = Cell Viability - LYMP2-024 (AID 988); details: LYMP2-024 lymphoblastoid cell viability; series mostly up to 92.2 µM; also: nearly all actives have a fitted effect of over 60% in size
# How it was run: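 Cytotoxicity was taken as a decrease in ATP (CellTiter-Glo luminescence) after 24 hr compound exposure at 37 C of LYMP2-024 lymphoblastoid cells, 2500 cells/well. Concentration-response data were fitted to the Hill equation to give AC50.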
# [9] = Cell Viability - LYMP2-026 (AID 989); details: LYMP2-026 lymphoblastoid cell viability, qHTS; series mostly up to 92.2 µM; also: nearly all actives have a fitted effect of over 50% in size
# How it was run: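 Cytotoxicity read as ATP-dependent luminescence (CellTiter-Glo, 30 min room temperature) after 24 h compound treatment at 37 C. LYMP2-026 lymphoblastoid line seeded at 2500 cells/well; AC50 derived by standard Hill equation.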
# [10] = Cell Viability - LYMP1-002 - Assay at 24 hr (AID 993); details: LYMP1-002 lymphoblastoid cells viability; series mostly up to 92.2 µM
# How it was run: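 qHTS cytotoxicity at 24 h: CellTiter-Glo ATP luminescence in lymphoblastoid line LYMP1-002 incubated with compound at 37 °C. Concentration-response modeled with the Hill equation for AC50; tetraoctylammonium bromide served as positive control.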
# [11] = measured here: cell count channel max response
# [12] = measured here: lipid channel max response
compound,measurement,setting,value
CN1[C@@H](CC(=O)c2ccccc2)CCC[C@H]1C[C@H](O)c1ccccc1,outcome,[1],inactive
same,"activity change, negative = inhibition",[2],-1.25% (inactive)
same,max response,[2]; [11],24.6%
same,max response,[2]; [12],23.7%
same,Potency,[3],inactive
O=C(O)c1cc([N+](=O)[O-])ccc1NCCCc1ccccc1,outcome,[4],inactive
same,outcome,[5],inactive
same,outcome,[1],inactive
same,"activity change, negative = inhibition",[2],0.312% (inactive)
same,max response,[2]; [11],-11.5%
same,max response,[2]; [12],-12.2%
same,Potency,[3],inactive
O=C(O)c1cc(=O)c2ccccc2[nH]1,outcome,[4],inactive
same,outcome,[5],inactive
same,outcome,[1],inactive
same,"activity change, negative = inhibition",[2],3.93% (inactive) [middle of 4 runs]
same,Potency,[3],inactive
CC1(C)CCC=[N+]1[O-],outcome,[4],inactive
same,outcome,[5],inactive
same,outcome,[1],inactive
same,"activity change, negative = inhibition",[2],0.483% (inactive)
same,max response,[2]; [11],-28.1%
same,max response,[2]; [12],-25.6%
same,Potency,[3],inactive
C=C/C(C)=C/[C@@]1(C)SC(=O)C(C)=C1O,outcome,[1],inactive
same,"activity change, negative = inhibition",[2],0.111% (inactive)
same,max response,[2]; [11],30.8%
same,max response,[2]; [12],34%
same,Potency,[3],1000 nM (active)
O=C(O)c1cc(=O)c2c(Cl)cc(Cl)cc2[nH]1,outcome,[4],inactive
same,outcome,[5],inactive
same,outcome,[1],inactive
same,"activity change, negative = inhibition",[2],4.31% (inactive) and -0.435% (inactive)
same,max response,[2]; [11],15.8% and 12.6%
same,max response,[2]; [12],22.3% and 11.7%
same,Potency,[3],inactive
O=C(O)[C@@H]1C[C@@H](C(=O)O)N1,outcome,[4],inactive
same,outcome,[5],inactive
same,outcome,[1],inactive
same,"activity change, negative = inhibition",[2],-10.7% (inactive) and 0.262% (inactive)
same,max response,[2]; [11],-15.8% and -6.72%
same,max response,[2]; [12],-25% and -8.29%
same,Potency,[3],inactive
Cc1ccccc1CNc1ncnc2c1ncn2C1OC(CO)C(O)C1O (stereo unspecified),outcome,[1],inactive
same,"activity change, negative = inhibition",[2],0.209% (inactive)
same,max response,[2]; [11],-22.5%
same,max response,[2]; [12],-21.9%
same,Potency,[3],inactive
NCCCCCCCCCCN,outcome,[4],inactive
same,outcome,[5],inactive
same,outcome,[1],inactive
same,"activity change, negative = inhibition",[2],-1.41% (inactive)
same,max response,[2]; [11],42.1%
same,max response,[2]; [12],42.6%
same,Potency,[3],inactive
NC(CCCP(=O)(O)O)C(=O)O (stereo unspecified),outcome,[1],inactive
same,"activity change, negative = inhibition",[2],0.0706% (inactive)
same,max response,[2]; [11],-11.8%
same,max response,[2]; [12],-9.55%
same,Potency,[3],inactive
CN1CCC[C@H]1c1cccnc1,Potency,[6],inactive
same,Potency,[7],inactive
same,Potency,[8],inactive
same,Potency,[9],inactive
same,Potency,[10],inactive
same,outcome,[1],inactive
same,"activity change, negative = inhibition",[2],2.76% (inactive) and 1.23% (inactive)
same,max response,[2]; [11],8.37% and -8.82%
same,max response,[2]; [12],10.7% and -7.32%
same,Potency,[3],inactive
NCCSSCCN,outcome,[4],inactive
same,outcome,[5],inactive
same,outcome,[1],inactive
same,"activity change, negative = inhibition",[2],3.98% (inactive)
same,max response,[2]; [11],9.22%
same,max response,[2]; [12],16.2%
same,Potency,[3],inactive
CN1CCc2cc(NC(=O)Nc3cccnc3)ccc21,outcome,[4],inactive
same,outcome,[5],inactive
same,outcome,[1],inactive
same,"activity change, negative = inhibition",[2],0.252% (inactive)
same,max response,[2]; [11],32.8%
same,max response,[2]; [12],37.5%
same,Potency,[3],inactive
CC(C)(C)NCC(O)COc1nsnc1N1CCOCC1 (stereo unspecified),outcome,[1],inactive
same,Potency,[3],inactive
O=c1[nH]c2cc([N+](=O)[O-])c([N+](=O)[O-])cc2[nH]c1=O,outcome,[4],inactive
same,outcome,[5],inactive
same,outcome,[1],inactive
same,"activity change, negative = inhibition",[2],3.97% (inactive)
same,max response,[2]; [11],-1.11%
same,max response,[2]; [12],2.64%
same,Potency,[3],inactive
COc1cccc(OC)c1OCCNCC1COc2ccccc2O1 (stereo unspecified),outcome,[1],inactive
same,"activity change, negative = inhibition",[2],3.94% (inactive) and -4.43% (inactive)
same,max response,[2]; [11],10.2% and -61.3%
same,max response,[2]; [12],14.3% and -62.3%
same,Potency,[3],inactive
Fc1cccc(/C=N/N=C/c2cccc(F)c2)c1,outcome,[1],inactive
same,"activity change, negative = inhibition",[2],2.18% (inactive)
same,max response,[2]; [11],-17.3%
same,max response,[2]; [12],-14.5%
same,Potency,[3],inactive
CN1CCc2cc(O)c(O)cc2C(c2ccccc2)C1 (stereo unspecified),outcome,[1],inactive
same,"activity change, negative = inhibition",[2],-0.441% (inactive)
same,max response,[2]; [11],31.9%
same,max response,[2]; [12],29.5%
same,Potency,[3],inactive
O=C(/C=C/c1ccc(O)cc1)c1ccc(O)cc1O,outcome,[1],inactive
same,"activity change, negative = inhibition",[2],6.63% (inactive) and 0.947% (inactive)
same,max response,[2]; [11],1.72% and 46.2%
same,max response,[2]; [12],5.97% and 48.5%
same,Potency,[3],inactive
COc1cc2c(CCNC(C)=O)c[nH]c2cc1Cl,outcome,[4],inactive
same,outcome,[5],inactive
same,outcome,[1],inactive
same,"activity change, negative = inhibition",[2],-11.4% (inactive)
same,max response,[2]; [11],-19%
same,max response,[2]; [12],-30.9%
same,Potency,[3],inactive
O=C(O)/C=C/C(O)c1ccc(Cl)cc1 (stereo unspecified),outcome,[1],inactive
OC[C@H]1O[C@@H](n2cnc3c(NC4CCCCC4)ncnc32)[C@H](O)[C@@H]1O,outcome,[1],inactive
same,"activity change, negative = inhibition",[2],0.866% (inactive)
same,max response,[2]; [11],-23.3%
same,max response,[2]; [12],-24.5%
same,Potency,[3],inactive
Cn1c(=O)c2[nH]c(-c3ccccc3)nc2n(C)c1=O,outcome,[4],inactive
same,outcome,[5],inactive
same,outcome,[1],inactive
same,"activity change, negative = inhibition",[2],1.32% (inactive)
same,max response,[2]; [11],63.6%
same,max response,[2]; [12],55.6%
same,Potency,[3],inactive
NCCCCC(=O)O,outcome,[4],inactive
same,outcome,[5],inactive
same,outcome,[1],inactive
same,"activity change, negative = inhibition",[2],7.28% (inactive) and -0.299% (inactive)
same,max response,[2]; [11],-8.72% and -47.7%
same,max response,[2]; [12],11.7% and -48.3%
same,Potency,[3],inactive
CC1CN(S(=O)(=O)c2cccc3cnccc23)CCN1 (stereo unspecified),outcome,[1],inactive
same,"activity change, negative = inhibition",[2],1.97% (inactive)
same,max response,[2]; [11],5.7%
same,max response,[2]; [12],7.5%
same,Potency,[3],inactive
CN(C)CCC(c1ccc(Cl)cc1)c1ccccn1 (stereo unspecified),Potency,[6],inactive
same,Potency,[7],inactive
same,Potency,[8],inactive
same,Potency,[9],inactive
same,Potency,[10],inactive
same,outcome,[1],inactive
same,"activity change, negative = inhibition",[2],1.75% (inactive)
same,max response,[2]; [11],45.4%
same,max response,[2]; [12],46%
same,Potency,[3],inactive
C=CC(N)CCC(=O)O (stereo unspecified),outcome,[1],inactive
same,"activity change, negative = inhibition",[2],4.04% (inactive)
same,max response,[2]; [11],13.5%
same,max response,[2]; [12],19.4%
same,Potency,[3],inactive
O=C(O)CNC(=O)C(CS)Cc1ccccc1 (stereo unspecified),outcome,[1],inactive
same,"activity change, negative = inhibition",[2],0.149% (inactive)
same,max response,[2]; [11],-2.09%
same,max response,[2]; [12],-2.71%
same,Potency,[3],inactive
Cc1ccc(C(=O)O[C@H](C(=O)O)[C@@H](OC(=O)c2ccc(C)cc2)C(=O)O)cc1 (tested in a mixture with another compound),outcome,[1],inactive

# Reference: PubChem BioAssay (NCATS)
